# According to PubChem BioAssay AID1272365 (Small Molecule Screening Facility, UW Madison, 2018):
# Several values for one entry are separate records, joined by “and”; a condition that tells them apart may be missing. Equal values may be shown once. The whole screen tested about 430,000 compounds, of which about 2,600 (0.6%) were called active. This is one part of a sample in which actives are shown more often than they occur. Rule as the data show it: active = inhibition mostly above about 37% (no sharp cut-off); inactive = mostly below about 20%.
# System: PriA–SSB C-terminal tail interaction (Klebsiella pneumoniae)
# Test: inhibitors of Klebsiella pneumoniae PriA binding to SSB C-terminal tail, primary screen, biochemical, AlphaScreen (AID 1272365);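 also: plate controls were negative control peptide for no effect and reference peptide for full effect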
# Details: AlphaScreen SSBct-PriA binding, biotinylated peptide; at 33 µM, stronger effect = higher value
row,Compound,inhibition
1,CCOC(=O)c1c(NC(=O)CSc2nnc(Cc3csc(N)n3)n2C)sc(C)c1C,-7% (inactive) and 53.5% (active)
2,Cc1cc(NC(=O)CSc2nnc(C)c3cnn(-c4ccc(F)cc4)c23)no1,-7% (inactive) and -11% (inactive)
3,COc1ccccc1-n1cnc2cc(NS(=O)(=O)c3ccccc3)ccc21,73.9% (active)
4,CC(=NNC(=O)c1ccc(F)cc1)c1ccccn1,-1.36% (inactive)
5,COc1cc(NC(=O)NCCc2ccc3c(c2)CCCN3C)cc(OC)c1,63% (active)
6,CCSc1nnc(NC(=O)CSc2nnc(CNC(=O)c3cccs3)o2)s1,-13% (inactive)
7,Cc1cc(OC2CN(C(=O)C(C)(C)Oc3ccc(Cl)cc3)C2)cc(=O)n1C,-5% (inactive)
8,Cc1cc(C)c2nc(N(CCn3cccn3)C(=O)c3cc4ccccc4o3)sc2c1,-1% (inactive)
9,Cn1c(=O)c2nc(SCC(=O)Nc3ccc(F)c([N+](=O)[O-])c3)n(C)c2n(C)c1=O,-5% (inactive)
10,CC(=O)c1ccc(S(=O)(=O)N2CC(S(=O)(=O)c3ccc(Cl)cc3)C2)cc1,-15% (inactive)
11,CN(C)S(=O)(=O)c1ccc(C(=O)NCc2nnc(SCc3c(F)cccc3Cl)o2)cc1,6% (inactive) and -7% (inactive)
12,O=C(Nc1cnc(N2CCN(c3ccccc3)CC2)nc1)c1c(F)cccc1F,-6% (inactive)
13,COc1ccc(OC)c(C(=O)Nc2nnc(Cc3ccc(Cl)s3)o2)c1,-12% (inactive)
14,CC(C)(C)NC(=O)COC(=O)c1cc(Cl)ccc1[N+](=O)[O-],6.97% (inactive)
15,Cc1c(NC(=O)CSc2cccc3cccnc23)c(=O)n(-c2ccccc2)n1C,96% (active)
16,O=C(c1cccc(Oc2ncccn2)c1)N1CCCC1,-8% (inactive)
17,Cc1cc2ncc(NC(=O)NCCOc3ccccc3)cn2n1,-12% (inactive)
18,CC(=O)c1c(C)n(-c2ccc(C)cc2)c2ccc(O)cc12,-0.78% (inactive)
19,Cc1c(CCOC(=O)CC23CC4CC(CC(C)(C4)C2)C3)sc[n+]1Cc1ccc([N+](=O)[O-])cc1,6.21% (inactive)
20,O=C(NCc1cncc(-c2cccs2)c1)c1ccc2ncsc2c1,-4% (inactive)
21,O=C(NC(=S)Nc1ccccc1C(=O)O)c1ccc(-c2ccc(Br)cc2)o1,3.73% (inactive)
22,Cc1cc(NC(=O)C(C)(C)CCl)n(-c2ncnc3c2cnn3-c2cccc(C)c2C)n1,11% (inactive)
23,Cc1cc(=O)[nH]c(-n2ncc(C(=O)Nc3ccc(OC(F)(F)F)cc3)c2C)n1,-10% (inactive)
24,Cc1ccc2cccc(C(=O)N3CC(S(=O)(=O)Cc4ccco4)C3)c2n1,-1% (inactive)

row,Compound,inhibition
1,COc1ccc(C)cc1NC(=O)Cc1cc(=O)[nH]c(SCc2ccc(F)cc2)n1,-4% (inactive)
2,O=C(Nc1ccc([N+](=O)[O-])cc1Br)C12CC3CC(CC(C3)C1)C2,-8% (inactive)
3,O=C(CSc1cccc2cccnc12)Nc1ccc(Br)cc1,27.6% (inactive)
4,O=C(Nc1nc(-c2cc([N+](=O)[O-])cs2)cs1)C1CC1,16% (inactive)
5,Cc1cc(-c2nnc(NC(=O)Cc3ccccc3)o2)n(C)n1,14% (inactive)
6,Cc1cc(=O)n(C)c(=O)n1CCCNc1ccccc1,-14.1% (inactive)
7,CSCC(C)(O)CNS(=O)(=O)c1cccc2ccccc12 (centres undefined),-6% (inactive)
8,Cc1c(CCOC(=O)C23CC4CC(CC(C)(C4)C2)C3)sc[n+]1Cc1ccc([N+](=O)[O-])cc1,39% (active)
9,CCCN1CCCc2cc(CCNS(=O)(=O)Cc3cccc(C)c3)ccc21,73% (active)
10,c1ccc(-c2ccc(N3CCNCC3)nn2)nc1,100% (active)
11,O=C(CN1C(=O)COc2ccc(Cl)cc21)Nc1ccc(N2CCOCC2)cc1,-6.86% (inactive)
12,O=C(NCc1cccs1)C(=O)Nc1cccc(F)c1,-15% (inactive)
13,COc1ccc2c(c1)C(C)=CC(C)(C)N2C(=O)Nc1ccccc1,38.4% (active)
14,CC(C)CCN1C(=O)C(C)(C)COc2cc(NC(=O)CN3C(=O)c4ccccc4C3=O)ccc21,-6% (inactive)
15,CCOC(=O)c1sc(=NC(=O)CCCSc2ccc(OC)cc2)n(C)c1C,2% (inactive)
16,CC(C)CS(=O)(=O)C1CCN(C(=O)c2cccc(Oc3ccc(F)cc3)c2)CC1,-1% (inactive)
17,O=c1oc2ccccc2cc1-c1nc(-c2ccncc2)n[nH]1,0% (inactive)
18,COc1ccccc1CCNC(=O)C(=O)NC[C@@H](c1ccco1)N1CCc2ccccc21,8% (inactive)
19,Cc1ccc(C(=O)N/C(=C\c2cccs2)C(=O)NCCc2ccccn2)cc1C,-25.3% (inactive)
20,COc1ccc(CC2(C)OC(c3ccc(C(C)(C)C)cc3)=NN2C(C)=O)cc1 (centres undefined),62.5% (active)
21,Cc1ccc(OCC(=O)Oc2ccccc2[N+](=O)[O-])cc1,-0.19% (inactive)
22,O=C(NCC(c1ccco1)N1CCc2ccccc21)C(=O)Nc1ccccc1[N+](=O)[O-] (centres undefined),42% (active)
23,COc1ccc(CCNS(=O)(=O)c2cccc([N+](=O)[O-])c2)cc1,0.99% (inactive)
24,CCC1SC(=S)N(C)C1=O (centres undefined),-17% (inactive)

row,Compound,inhibition
1,Cn1cccc1CN(Cc1cccs1)C(=O)c1ccccc1S(=O)(=O)C(F)F,20% (inactive)
2,Oc1ccc(C=NNC(=S)Nc2cccnc2)c(O)c1O,100% (active)
3,CCCN1CCCc2cc(CCNC(=O)Cc3ccc(OC)cc3)ccc21,57.9% (inactive)
4,O=C(c1ccc(=O)[nH]n1)N1CCCC(Cc2nc(-c3ccsc3)no2)C1 (centres undefined),-8% (inactive)
5,COc1ccc(OC)c(Nc2nc(CC(=O)N3CCc4ccccc43)cs2)c1,12% (inactive)
6,O=C(ON=Cc1ccc(N2CCCCC2)c([N+](=O)[O-])c1)c1c(F)cccc1F,41.1% (active)
7,NC(=NOC(=O)C1CCCCC1)c1ccc(Br)cc1,-26.4% (inactive)
8,Cc1ccc(-n2ncc3c(=O)[nH]c(-n4nc(C)cc4NC(=O)Cc4ccccc4)nc32)cc1,-5% (inactive)
9,Cc1ccc(NC2=NC(c3ccccc3)n3c(nc(C)cc3=O)N2)cc1 (centres undefined),-5.57% (inactive)
10,O=C(NCC#CCOc1ccc2c(c1)OCO2)Nc1ccccc1C(F)(F)F,-21% (inactive)
11,COc1ccc2nc(N(CCN(C)C)C(=O)c3ccc(S(=O)(=O)N4CCCc5ccccc54)cc3)sc2c1,41% (active)
12,Cc1cc(=O)n(CC(=O)Nc2ccc(C(F)(F)F)cc2)c(-c2ccncc2)n1,-28% (inactive)
13,O=C(NCCn1ccnc1-c1ncccn1)NCc1cccs1,71% (active)
14,CC(NC(=O)c1ccccc1)C(c1ccccc1)N(C)C (centres undefined),25% (inactive)
15,O=C(NCc1ccc2c(c1)OCO2)C(=O)NC[C@H](O)c1cccc2ccccc12,-1% (inactive)
16,O=S(=O)(NCc1cc(C2CC2)n(C2CCCC2)n1)c1ccc(Br)s1,-11% (inactive)
17,O=C([C@@H]1CC=CCC1)N1CCN(c2ccc(-n3cncn3)nn2)CC1,-9% (inactive)
18,CN(C)c1ccc(/C=N\NC(=O)c2ccccc2O)cc1,-18% (inactive)
19,O=C1COc2ccc(C(=O)COC(=O)c3ccccc3Cl)cc2N1,-1.39% (inactive)
20,O=C(c1ccc(S(=O)(=O)NCc2cccnc2)o1)N1CCC(Cc2ccccc2)CC1,5% (inactive)
21,COc1ccc(CCS(=O)(=O)NCC(=O)N2CCOC(c3ccccc3)C2)cc1 (centres undefined),2% (inactive)
22,Nc1cncc2cccnc12,-8% (inactive)
23,C=CCn1c(SCC(=O)N2CCOCC2)nc2scc(-c3ccccc3Cl)c2c1=O,-1% (inactive)
24,Cc1c(C(=O)NC(=S)NCc2cccnc2)oc2ccccc12,-8.37% (inactive)

row,Compound,inhibition
1,Cc1ccc(Nc2cc(C)nc3c(C)ccc([N+](=O)[O-])c23)cc1,106% (active)
2,Cc1oc2cc(OCC(=O)c3ccc(F)cc3)ccc2c(=O)c1-c1ccccc1,7% (inactive)
3,COc1cc2nc(SCc3cc(=O)n4cc(Cl)ccc4n3)n3nc(C)nc3c2cc1OC,-5% (inactive)
4,O=C(c1ccc(Br)o1)N1CCC(CSc2ccccn2)CC1,7% (inactive)
5,COc1ccc(OC)c(NC(=O)CSc2nccn2-c2cccc(C(F)(F)F)c2)c1,10% (inactive)
6,Brc1ccc(CSc2nnc3ccc(-c4ccccn4)nn23)cc1,-17% (inactive)
7,O=C(Nc1cccc(-c2nc3ccccc3s2)c1)c1ccc([N+](=O)[O-])cc1,-2% (inactive)
8,O=C(NCCc1ccoc1)C(=O)Nc1ccc(F)cc1F,8% (inactive)
9,CCOC(=O)c1ccccc1NC(=O)Cn1cnc2c(cnn2-c2ccc(C)cc2C)c1=O,20% (inactive)
10,CN1CCC(=O)N([C@H](CO)Cc2ccccc2)CC1,-2.41% (inactive)
11,N#CC1=C(N)Oc2c(ccc3cccnc23)C1c1ccncc1 (centres undefined),65.3% (active)
12,O=C(c1ccc(-c2cccs2)cc1)N1CC(Oc2nccs2)C1,-9% (inactive)
13,COCCN1CCCc2ccc(NC(=O)c3ccc(OC)cc3)cc21,45% (inactive)
14,CCC(C)c1ccccc1N1CC(C(=O)N2CCN(S(=O)(=O)c3ccc(F)cc3)CC2)CC1=O (centres undefined),44% (active)
15,Clc1cccc(N=C2NN=C(c3ccc4c(c3)OCCO4)CS2)c1,44.3% (active)
16,CCn1ccnc1CN1CCN(C)CC1,0% (inactive)
17,CCOc1ccc(S(=O)(=O)NCCCn2nc(-c3ccncc3)ccc2=O)cc1,-20% (inactive)
18,COc1cccc2cc(C(=O)Nc3ccc4nc(N5CCN(C)CC5)sc4c3)oc12,-6% (active)
19,CN(C)c1ccc(C=NN=C2NC(=O)/C(=C/c3ccc([N+](=O)[O-])cc3)S2)cc1,-15.2% (inactive)
20,CCOc1ccc(NC(=O)CCS(=O)(=O)c2cccc3nsnc23)cc1,-12% (inactive)
21,O=C(COC(=O)c1cccc(I)c1)c1ccc([N+](=O)[O-])cc1,38% (active)
22,CCc1ccc(S(=O)(=O)N2CCOC(c3ccccc3)C2)s1 (centres undefined),-11% (inactive)
